PubChem BioAssay (NCI)
This is part of a sample that, as a whole, favours compounds with a hit. Of some 83,000 tested, about 20% had one in any assay.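 Method: cells in 96-well plates; compound added at one concentration; 48 h incubation; percent growth measured; values under 10 scored active.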 A number with no mark means an inactive call. Activity calls are given as the source filed them.

System: SK-MEL-2 melanoma
Assay: NCI-60 one-dose screen, 48 h (100 = growth as untreated, 0 = no growth, -100 = all killed)
Details: 10 µM unless noted

With `C#C[C@]1(O)CC[C@H]2[C@@H]3CC=C4c5sc(Nc6cccc(C)n6)nc5CC[C@]4(C)[C@H]3CC[C@@]21C` the growth was -9.35% (active).
For `COc1cc(NC2=C(Cl)C(=O)c3nc(C)ccc3C2=O)cc(OC)c1`, the growth was 5.03% (active).
In the case of `C#C[C@]1(O)CC[C@H]2[C@@H]3CC=C4c5sc(Nc6cc(Cl)ccn6)nc5CC[C@]4(C)[C@H]3CC[C@@]21C`, the growth is reported as -4.31% (active).
For `CN1CCN(Cc2ccc(NC(=O)c3cncc(C#Cc4cnc5ccc(O[C@H]6CCOC6)nn45)c3)cc2C(F)(F)F)CC1`, the growth was -88% (active).
For `C#C[C@]1(O)CC[C@H]2[C@@H]3CC=C4c5sc(Nc6ccncc6)nc5CC[C@]4(C)[C@H]3CC[C@@]21C`, the growth was -15% (active).

First: Clc1ccc(-c2csc(N/N=C/c3nc4ccccc4n3C3CC3)n2)cc1
Second: Cc1ccc(-c2csc(N/N=C/c3nc4ccccc4n3C3CC3)n2)cc1
The growth of the first is higher: 106% for the first, 74.7% for the second.

Going from `O=C(NNc1nc2cc(F)c(F)cc2n2cccc12)c1ccncn1` to `O=C(NNc1nc2cc(F)cc(F)c2n2cccc12)c1ncccn1`, the growth falls from 29.8% to 23.2%.

Going from `CCn1c2ccc(/C=N/NS(=O)(=O)CCN(C)C)cc2c2cc(/C=N/NS(=O)(=O)CCN(C)C)ccc21` to `COc1ccc(S(=O)(=O)n2cc(C=O)c3ccccc32)c(OC)c1`, the growth falls from 105% to 96.1%.

Going from `COc1ccc(-c2nnc(/N=C3/C(=O)Nc4ccc(Br)cc43)o2)cc1` to `O=C1Nc2ccc(Br)cc2/C1=N\c1nnc(-c2ccc(Cl)cc2)o1`, the growth falls from 101% to 87.6%.

Compared with `O=C(CCCCCCN1CC(=O)N2[C@@H](c3ccc(Cl)c(F)c3)c3[nH]c4ccccc4c3C[C@H]2C1=O)NO`, `O=C1[C@@H]2Cc3c([nH]c4ccccc34)[C@H](c3c(Cl)cccc3Cl)N2C(=O)CN1C1CCN(Cc2ccccc2)CC1` is lower in growth: 104% for the first, 85.7% for the second.

First: O=C(N/N=C\c1ccc(Cl)cc1)c1ccc2nc(-c3ccc(Br)cc3)[nH]c2c1
Second: COc1ccc(/C=N\NC(=O)c2ccc3nc(-c4ccc(Br)cc4)[nH]c3c2)cc1
The growth of the first is lower: 82.7% for the first, 96.9% for the second.

First: O=C1CSC(=O)N1Cc1cc2ccccc2nc1Cl
Second: NS(=O)(=O)Oc1ccc2nc(Nc3ccc(F)c(F)c3)ccc2c1
The growth of the first is lower: 94.7% for the first, 116% for the second.

Going from `CCCCSc1nnc(-c2ccc(-c3ccc(Cl)cc3)nc2C)o1` to `COc1ccc(-c2nc(SCC(C)C)nc(N/N=C\c3cccc([N+](=O)[O-])c3)c2C#N)cc1`, the growth falls from 106% to 86.2%.

First: NS(=O)(=O)c1ccc(Nc2nc(N/N=C/c3ccc([N+](=O)[O-])cc3)nc(Nc3ccccc3)n2)cc1
Second: C#CCOc1ccc(/C=N/Nc2nc(-c3cc(Cl)ccc3Cl)cs2)cc1
The growth of the first is lower: 18.2% for the first, 113% for the second.

Going from `Cc1ccc(/C=C/CC(=O)Nc2ccc(C(=O)Nc3ccc(F)cc3N)cc2)cn1` to `COc1cc(/C=C/C(=O)c2ccc(N3CCN(C)CC3)cc2)ccc1F`, the growth rises from 60.7% to 115%.

First: O=C(c1ccc(O)cc1)[C@@H]1[C@@H]2CCCN2[C@@]2(C(=O)N(C(=O)c3ccc(F)cc3)c3ccccc32)[C@H]1c1ccc(F)cc1
Second: O=C1c2c(c3c4cccnc4[nH]c3c3ccc4ccccc4c23)C(=O)N1CCN1CCCCC1
The growth of the first is lower: 110% for the first, 114% for the second.

Going from `N#C/C(=C\c1ccc2ccccc2c1)C(=O)Nc1sc2c(c1C#N)CCC2` to `C#CCOc1ccc(/C=N/Nc2nc(-c3cc4cc(Br)cc(Br)c4oc3=O)cs2)cc1`, the growth rises from 100% to 109%.

Compared with `C/C=C/C=C1\C[C@H]2CO[C@H](O2)C1=O`, `CC1CCN(S(=O)(=O)c2ncsc2-c2ccccc2)CC1` is lower in growth: 100% for the first, 96.2% for the second.

Going from `CNC(=O)c1cc(Oc2ccc3nc(NC(=O)c4ccc(CN5CCN(C)CC5)c(C(F)(F)F)c4)sc3c2)ccn1` to `O=C1c2c(c3c4cc(Br)ccc4[nH]c3c3ccc4ccccc4c23)C(=O)N1CCN1CCCCC1`, the growth rises from 98.7% to 112%.

Compared with `C#C[C@]1(O)CC[C@H]2[C@@H]3CC=C4c5sc(Nc6ccc(OC)nc6)nc5CC[C@]4(C)[C@H]3CC[C@@]21C`, `CC(C)c1nn(-c2ccccc2)c(N2CCCCC2)c1/C=N/NC(N)=S` is higher in growth: 68% for the first, 104% for the second.

`Cc1cnc2nc(NN)[nH]n12` gave a growth of 102%.
